Only some compounds are listed: those with a hit (about 6.2% of all), similar ones and a draw of the others.
FMDV inh – foot and mouth disease virus antiviral activity | FMDV antiviral cell-based qHTS | Potency, µM (highest dose often 57.9 µM), usual class: inhibitors | 410,000 compounds, 1.2% hits | AID 1159524; calls by dose curve; tested in HEK293T cells; note: read-out not given here; nearly all actives have a fitted effect of over 45% in size
HCMV antiviral – human cytomegalovirus inhibition | 410,000 compounds, 4.5% hits | HFF cells, HCMV-luciferase reporter, 72 h; hits give low values | activity change, negative = inhibition, % at 57.5 µM; in the data active = activity change below about -60%; inconclusive = no clear call, values can overlap the other calls; inactive = above about -39%
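Human foreskin fibroblasts infected with luciferase-reporter HCMV at MOI 1 PFU/cell, compounds at two doses. Luciferase measured 72 h post infection; normalized to buffer-only basal and Salinomycin (10uM) controls.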
Marburg entry inh – blocks Marburg virus binding to or entry into cells; Marburg virus pseudotyped entry inhibition, cell reporter; Potency, µM (highest dose often 37.8 µM), actives largely listed as inhibitors; 300,000 compounds, 1.8% hits; AID 540276; calls by dose curve; tested in HEK293 cells
Lassa entry inh – blocks Lassa virus binding to or entry into cells. Lassa virus pseudotype entry inhibition, cell reporter. Potency, µM (top dose mostly 37.9 µM), usual class: inhibitors. 300,000 compounds, 1.2% hits; calls by dose curve; tested in HEK293 cells; note: nearly all actives have a fitted effect of over 50% in size
Each line names hits and unclear results; the compound was inactive in the other large screens; ! = not confirmed by another sample.

O=[N+]([O-])c1ccc2nc(C3CCCCC3)[nH]c2c1	Marburg entry inh inconclusive
CC1=C(C)CS(=O)N(c2ccc(S(N)(=O)=O)cc2)C1 (stereo unspecified)	Lassa entry inh inconclusive
Cc1cc(C)cc(N(CC(=O)NCc2ccc3c(c2)OCO3)C(=O)CCC(=O)Nc2ccccn2)c1	FMDV inh inconclusive, Marburg entry inh inconclusive, Lassa entry inh 10µM
Cc1ccc(NS(=O)(=O)c2ccc(Cl)s2)nc1	Lassa entry inh inconclusive
CCn1c2c(c(=N)c3ccccc31)CCC2	FMDV inh inconclusive, HCMV antiviral -77.1
O=C1C(c2cc(=O)c3ccccc3[nH]2)=C(O)c2ccccc21	Marburg entry inh 5.6µM, Lassa entry inh inconclusive
COC(=O)[C@@H]1[C@@H](CO)[C@@H]2Cn3c(ccc(Br)c3=O)[C@@H]2N1C(=O)CN(C)C	none (no result: FMDV inh, Marburg entry inh, Lassa entry inh)
Cc1ccccc1Cn1c2ccccc2c2cnn(CC(=O)NCCCc3ccccc3)c(=O)c21	HCMV antiviral -81.0
O=C(Nc1cccc(NC(=O)c2nccc3ccccc23)c1)c1ccco1	HCMV antiviral -97 (no result: FMDV inh)
Cc1cc(C(=O)N2CCN(c3ccccc3)CC2)c2c(C)nn(-c3cccc(F)c3)c2n1	none (no result: Marburg entry inh)
CCCn1c(SCC(=O)Nc2cccc(S(=O)(=O)N(C)C)c2)nc2ccccc2c1=O	Marburg entry inh 11µM
CC(C)(C)OC(=O)N/N=C/c1ccc(N2CCOCC2)s1	Lassa entry inh 1.84µM
COc1ccc(C(=O)N2CCN(c3ccc(NC(=O)c4cccs4)cc3)CC2)cc1	FMDV inh inconclusive, HCMV antiviral -68
Cc1ccc(N2CCN(C(=O)c3c(C)oc4ncn(CC(C)C)c(=O)c34)CC2)c(C)c1	none (no result: Marburg entry inh)
O=C(Cn1cc(S(=O)(=O)c2ccccc2)c(=O)c2cc(Cl)ccc21)Nc1ccc2c(c1)OCO2	none
O=C(O)CCC(=O)Nc1ccc(N=Nc2ccccc2)cc1	none (no result: HCMV antiviral)
COc1ccc(/C(C)=N/NC(=O)c2nnn(-c3nonc3N)c2-c2cccs2)cc1	FMDV inh inconclusive
CSc1cc(-c2ccccc2)n(C)c(=O)c1C#N	HCMV antiviral -66
O=C1CN(C(=O)Cc2ccccc2)C(c2ccc(F)cc2)c2cc(Br)ccc2N1 (stereo unspecified)	Marburg entry inh 10µM, Lassa entry inh inconclusive
CCCCCn1c(=N)c(S(=O)(=O)c2ccc(C)cc2)cc2c(=O)n3cc(C)ccc3nc21	none
O=c1oc2ccccc2c2c1nnn2CCO	HCMV antiviral -63
O=C(NCc1ccco1)c1ccc(N2CCCCC2)c([N+](=O)[O-])c1	Lassa entry inh 21µM
Nc1ncnc(Sc2ncccn2)c1[N+](=O)[O-]	FMDV inh 31.6µM (no result: Marburg entry inh, Lassa entry inh)
COc1ccc(O)c(CN2CCOc3c(cc(-c4cccc(OC)n4)cc3OC)C2)c1	none (no result: HCMV antiviral, Marburg entry inh, Lassa entry inh)
COc1ccc(NC(C)=[N+](C)CCNS(=O)(=O)c2ccc(Cl)cc2)cc1	none (no result: Marburg entry inh, Lassa entry inh)
CN1CCCN(C(=O)[C@@H]2C[C@@H](Sc3nc4ccccc4[nH]3)CN2Cc2ccc(OC(F)(F)F)cc2)CC1	none (no result: HCMV antiviral, Marburg entry inh, Lassa entry inh)
COc1ccccc1OCc1ccc(C(=O)Nc2ccncc2)o1	FMDV inh 14µM, HCMV antiviral inconclusive, Marburg entry inh inconclusive, Lassa entry inh inconclusive
N#C/C(=C(/N)Sc1ccc(N)cc1)c1ccccc1C(F)(F)F	none (no result: HCMV antiviral, Marburg entry inh, Lassa entry inh)
Cc1cccc(Nc2nc(N)nc(CN3CCC(C(N)=O)CC3)n2)c1C	none
CC(=O)c1cc(-c2ccccc2)n(CC(=O)Nc2ccc(C)cc2C)c1C	HCMV antiviral active (no result: Marburg entry inh)
COc1cc(/C=C(\C#N)c2nc3ccccc3s2)cc([N+](=O)[O-])c1O	HCMV antiviral -62.1, Marburg entry inh inconclusive
COC(=O)[C@@H]1CCCN1Cc1ccc2c(c1)CN(Cc1ccccc1F)CCO2	none (no result: HCMV antiviral, Marburg entry inh, Lassa entry inh)
OCCCn1c(-c2ccc(F)cc2)csc1=Nc1ccc(F)cc1	Marburg entry inh inconclusive
N#Cc1c(N)n(C2OC(CO)C(O)C2O)c2ncnc(N)c12 (stereo unspecified)	HCMV antiviral -99.0, Marburg entry inh 0.501µM, Lassa entry inh 1.78µM
COc1cc2c(cc1OC)C(c1ccc(N)cc1)=NNC(=O)C2	none (no result: HCMV antiviral, Marburg entry inh, Lassa entry inh)
CC(C)[C@@H]1CC[C@H](C)C[C@H]1OP(N)(=O)c1ccccc1 (stereo partly specified)	none (no result: FMDV inh, HCMV antiviral, Lassa entry inh)
O=C(COc1ccccc1)N/N=C/c1ccc([N+](=O)[O-])o1	HCMV antiviral -71.0 (no result: Marburg entry inh, Lassa entry inh)
COC(=O)c1c(-c2ccc(C)cc2)csc1NC(=S)NC(=O)c1ccc(F)cc1	none
CC(C)(C)c1cc(C(=O)NC2CC2)n(Cc2ccc(F)cc2)n1	Marburg entry inh inconclusive, Lassa entry inh inconclusive
COC(=O)CC=C[C@@H](C)[C@H](OC)c1ccccc1Br	Marburg entry inh 0.6µM!, Lassa entry inh inconclusive (no result: FMDV inh, HCMV antiviral)
